Screens from PubChem BioAssay.
Compounds with a hit are over-represented: about 4.1% of the library has one in this group of screens.
Shn3 3UTR inh – inhibitors of Schnurri-3 3'UTR reporter in osteoblasts. Clone20 osteoblast Shn3 3'UTR firefly luciferase, 24 h. inhibition, % at 12.5 µM. 360,000 tested, 0.52% active;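 active = mean inhibition of at least 75% with every replicate also reaching 75%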
TWEAK Fn14 block – blocks TWEAK-Fn14 interaction in a reporter cell assay; 360,000 tested, 2% active; TWEAK-stimulated Fn14 reporter cells, luciferase luminescence, 8 h; inhibition, % at 10 µM; in the data active = inhibition above about 50%
MITF TRPM1 inh – reduces MITF-dependent TRPM1 promoter luciferase signal. AID 488899. 330,000 tested, 0.83% active. SK-MEL-5 TRPM1 promoter luciferase, 24 h. inhibition, % at 12.5 µM;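 active = mean inhibition across replicates of 60% or more, whatever share of single replicates reaches that level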
LMP1 NFkB inh – inhibitors of Epstein-Barr LMP1-induced NF-kappaB reporter; LMP1-induced NF-kappaB luciferase reporter cells, luminescence; inhibition, % at 12.5 µM; 350,000 tested, 0.69% active; in the data active = inhibition above about 41%
Peg3 prom inh – Peg3 promoter activity inhibition; 360,000 tested, 1.7% active; HeLa PEG-Prom luciferase reporter, luminescence, overnight; inhibition, % at 20 µM;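 active = inhibition of at least 50% at 20 µM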
TROY NFkB inh – blocks TROY-dependent signaling in reporter cells; inhibition, % at 10 µM; Q293 LMP1-TROYcd NF-kB luciferase reporter, 4 h; AID 1347056; 360,000 tested, 0.98% active;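 active = compounds whose plate-normalised and pattern-corrected inhibition of the luciferase reporter signal at the single screening dose is 50% or more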
Numbers stand for hits; . = inactive; ? = inconclusive; / = not tested or not shown; ! = repeats disagree.

SMILES | Shn3 3UTR inh | TWEAK Fn14 block | MITF TRPM1 inh | LMP1 NFkB inh | Peg3 prom inh | TROY NFkB inh
CC1(C(=O)NCCc2ccccc2)Cc2c(-c3cccc(C(F)(F)F)c3)ccnc2O1 (centres undefined) | . | . | / | / | . | .
CCN1C(=O)C(=O)c2cc(C)ccc21 | . | . | . | . | . | .
CC(=O)[C@@]1(O)Cc2c(O)c3c(c(O)c2[C@H](O[C@H]2C[C@H](N)[C@H](O)[C@H](C)O2)C1)C(=O)c1ccccc1C3=O | 93.4 | 95.3 | / | / | 98.7 | 65.8
Cc1ccccc1Cn1c(=N)n(CC(=O)c2ccc([N+](=O)[O-])cc2)c2ccccc21 | . | . | 66 | . | 71 | .
c1ccc2c(c1)CCN(c1nc3cc4c(cc3s1)OCCO4)C2 | . | 103 | . | . | . | 75
[O-]/C(=C(\C(=S)Nc1cccc2ccccc12)[n+]1ccccc1)c1ccc(OC(F)F)cc1 | . | . | . | . | . | 82
Cc1ccccc1C(=O)NCCCNC(=O)c1cnccn1 | . | . | . | . | . | .
CN(C)CCNc1ncnc2c1cnn2-c1ccc(Cl)cc1 | . | . | . | . | . | .
Cc1ccc(Cn2nc(C)c(NC(=O)CSc3nc4c(c(C(F)(F)F)n3)CCc3ccccc3-4)c2C)cc1 | . | . | . | . | 50 | .
COc1ccc(NC(=O)C2CCCN(CCCc3ccccc3)C2)cc1OCC(C)C (centres undefined) | . | . | . | . | . | .
Cc1cc(N2CCN(C(=O)c3ccoc3)CC2)n2nc(-c3ccccc3)cc2n1 | . | . | / | . | . | .
CCN=c1scc(-c2cccs2)n1/N=C/c1cc(OC)ccc1O | . | 62.5 | . | . | . | .
CC(C)CCCC(C)CCOC(=O)CN1CCCC1 (centres undefined) | . | 68 | . | . | . | .
CCOC(=O)c1sc(NC(=O)CSc2nc(-c3ccco3)cc(C(F)(F)F)n2)c(C(=O)OCC)c1C | . | . | . | . | . | .
CCOC(=O)C(CC)/C(C)=N\NC(=O)c1ccccc1O (centres undefined) | . | . | . | . | 54.0 | .
Cc1cccc(NC(=O)C23CCC(C)(C(=O)O2)C3(C)C)c1 (centres undefined) | . | . | . | . | . | .
COc1cc(C(=O)NCc2ccc(S(N)(=O)=O)cc2)ccc1OCC(=O)N1CCOCC1 | . | . | . | . | . | .
CC(C)NC(=O)c1cnc(N2CCN(c3ccccn3)CC2)c2ccccc12 | . | . | . | . | . | .
Cc1ccc(N=C2SC(C(=O)Nc3ccc(OC(F)(F)F)cc3)C(N)=C2C(=O)Nc2c(C)cc(C)cc2C)cc1 (centres undefined) | . | 64 | . | . | . | .
O=C(/C=C/c1ccccc1)NNC(=O)c1cccc(Cl)c1 | . | . | . | . | . | .
O=C1CC(NNc2nc3ccccc3s2)C(=O)N1c1ccccc1 (centres undefined) | . | . | . | . | . | 61.0
CC(=O)Nc1nc(-c2ccc3c(c2)CC(C)N3C(=O)C2CC2)c(C)s1 (centres undefined) | . | . | . | 79 | . | .
COc1ccc(C(=O)OCC(=O)NC2CCCCCCC2)cc1OC | . | . | / | . | . | .
O=[N+]([O-])c1cc2ncccc2c2ncccc12 | . | . | / | . | . | .
O=C1CCCC/C1=C/Nc1cccc(C(F)(F)F)c1 | . | . | . | . | . | .
SMILES | Shn3 3UTR inh | TWEAK Fn14 block | MITF TRPM1 inh | LMP1 NFkB inh | Peg3 prom inh | TROY NFkB inh
Cc1cccc(NC(=O)CSCC(=O)N2CCN(C(=O)c3ccco3)CC2)c1 | . | . | . | . | . | .
COC(=O)C(C)Sc1nc2ccsc2c(=O)n1Cc1ccccc1 (centres undefined) | . | . | . | . | . | .
O=C(Oc1c(Cl)cc(Cl)c2cccnc12)c1cccc([N+](=O)[O-])c1 | . | . | . | ? | 54 | .
CC1(C)N=C(N)N=C(N)N1c1cccc(C#N)c1 | . | . | . | . | . | .
CCOC(=O)c1c(C)oc2cc(Cl)c(O)c(CN(C)C)c12 | . | . | . | . | . | .
Cc1onc(-c2c(F)cccc2Cl)c1C(=O)Nc1sc2c(c1C(N)=O)CCC2 | . | . | . | . | 52 | .
CC(=O)c1c(C)oc2ccc(N(C(C)=O)S(=O)(=O)c3ccc(Br)cc3)cc12 | . | . | . | . | . | .
O=C(c1c[nH]c(C(=O)C(Cl)(Cl)Cl)c1)c1ccc(F)cc1Cl | . | . | . | . | 54 | .
NC(=O)C1CCN(c2ccc3c(c2)S(=O)(=O)c2ccccc2C3=O)CC1 | . | . | . | . | . | 63.5
CCOC(=O)c1cc(OC(=O)Cc2ccc(OC)c(S(=O)(=O)N3CCOCC3)c2)cc(C(=O)OCC)c1 | . | . | / | . | . | 52.3
O=C(CN1C(=O)/C(=C2\SC(=S)N(C3CCS(=O)(=O)C3)C2=O)c2ccccc21)Nc1ccc(F)cc1 (centres undefined) | . | 78 | . | . | . | .
Cc1cc(NC(=O)c2cccc(S(=O)(=O)N(C)C)c2)n(-c2ccccn2)n1 | . | . | . | . | . | .
Cc1ccc(NC(=O)c2ccc(OCC3CCCO3)cc2)c(C)c1 (centres undefined) | . | . | / | . | . | .
CCOC(=O)C1CCN(C(=O)COc2ccc(Br)cc2Br)CC1 | . | . | . | . | . | .
Fc1ccc(-[n+]2nc(Nc3ccccc3)sc2-c2c3ccccc3cc3ccccc23)cc1 | . | . | . | . | 53 | .
CCOc1ccc2nc(NC3=NC(C)(C)C=C(C)N3)nc(C)c2c1 | . | . | . | . | 53 | .
CCCCn1cnc2c(c(-c3ccccc3)c(-c3ccccc3)n2Cc2ccco2)c1=N | . | . | / | / | . | .
CCCCN=C(Nc1ccc(Cl)cc1)c1cccnc1 | . | . | . | . | . | .
COc1ccc(N(C(=O)CCl)C(C(=O)NCCc2ccccc2)c2cccs2)cc1 (centres undefined) | 96 | 60 | 88 | . | 105 | .
COc1cc(OC)cc(-c2sc3ccc(OC)cc3c2-c2ccc(OCCN3CCCCC3)cc2)c1 | . | . | . | . | 90 | .
CCc1ccc2c(c1)C1(C(=O)N2)N2CCCC2C(C(=O)c2ccc3ccccc3c2)C12C(=O)Nc1ccccc12 (centres undefined) | . | . | . | . | 104 | .
CCc1ccc(NC(=O)c2cnc(N3CCN(c4ccccn4)CC3)c3ccccc23)cc1 | . | 101.5 | . | . | 64.8 | 60.2
CCOC(=O)c1cccc(NC(=O)/C=C/c2cccc([N+](=O)[O-])c2)c1 | . | . | . | . | . | .
O=c1[nH]c2cc(S(=O)(=O)CCO)ccc2o1 | . | . | . | . | . | .
COc1ccc(COC(=O)C2=C(C)NC(=O)NC2c2ccc(F)cc2)cc1 (centres undefined) | . | 53.4 | . | . | . | .
O=C(Nc1ncc(Br)s1)C(Cc1ccccc1)n1cccc1 (centres undefined) | . | . | . | 91 | . | .
COc1ccc(-c2cn(Cc3ccc4c(c3)C(=O)c3ccccc3C4=O)nn2)cc1 | . | . | . | . | . | .
O=c1[nH]c2ccccc2nc1-c1nnnn1Cc1ccccc1 | / | . | / | / | / | .
CS(=O)(=O)N(CC(=O)N/N=C/c1cccc2c1OCCO2)c1ccccc1Br | . | . | . | . | . | .
Cc1cccc(CSc2nnc(CCCCCNC(=O)OC(C)(C)C)o2)c1 | . | . | . | . | . | 72
